Experimental data reported in PubChem BioAssay (NCATS).
Results filed as inconclusive are left out. A call without a number means that no potency is given here. The source made the active and inactive calls. Calls come from the whole dose curve; as a rule, active = well fitted inhibition curve with a large enough effect; inconclusive = small, poorly fitted or top-dose-only effect; inactive = no such curve, though single readings can be large or run the other way.

Biological target: Thioredoxin reductase 1, cytoplasmic (Rattus norvegicus) (UniProt O89049)
Sequence (O89049 whole entry, looked up): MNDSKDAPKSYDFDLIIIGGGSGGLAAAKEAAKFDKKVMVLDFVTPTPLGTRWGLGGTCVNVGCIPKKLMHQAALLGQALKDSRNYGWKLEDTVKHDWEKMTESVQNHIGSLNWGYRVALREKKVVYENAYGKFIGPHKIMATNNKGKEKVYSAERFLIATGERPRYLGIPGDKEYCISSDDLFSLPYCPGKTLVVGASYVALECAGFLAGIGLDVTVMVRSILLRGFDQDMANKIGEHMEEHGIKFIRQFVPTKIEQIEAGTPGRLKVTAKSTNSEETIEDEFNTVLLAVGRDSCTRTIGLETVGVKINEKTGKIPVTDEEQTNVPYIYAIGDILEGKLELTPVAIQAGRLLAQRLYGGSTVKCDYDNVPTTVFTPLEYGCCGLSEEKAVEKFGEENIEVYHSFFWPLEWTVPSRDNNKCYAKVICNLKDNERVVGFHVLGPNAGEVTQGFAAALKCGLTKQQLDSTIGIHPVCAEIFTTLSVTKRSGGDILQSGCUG
Assay: qHTS Assay for Inhibitors of Mammalian Selenoprotein Thioredoxin Reductase 1 (TrxR1) (AID 488773); note: nearly all actives have a fitted effect of over 40% in size
Conditions: purified TrxR1 enzyme activity; Potency: inhibition; series mostly up to 57.1 µM
From the text: The selenoprotein thioredoxin reductase (TrxR; EC 1.8.1.9) is a FAD containing homodimeric pyridine nucleotide-disulfide oxidoreductase with many cellular roles. Together with NADPH and its prime substrate thioredoxin (Trx), the enzyme forms the core of the Trx system. The mammalian Trx system exerts a wide spectrum of functions including redox regulation, antioxidant defense, regulation of transcription factors as well as support of cell growth and replication. Many of these functions involve the reduction of Trx, which may subsequently reduce a number of different substrates including ribonucleotide reductase, peroxiredoxins or NFkB. Mammalian TrxR itself also has a broad substrate specificity, reducing both protein and non-protein substrates, including low molecular weight compounds such as dehydroascorbate, lipoic acid, ubiquinone, and juglone. In addition, several drugs in clinical use for anticancer treatment are indeed known to target TrxR1.
This BioAssay is a validation of an NADPH fluorescence-based, dual-purpose qHTS rTrxR1 assay designed to find potential inhibitors and substrates of rTrxR1. For this particular BioAssay, actives are potential inhibitors. See related BioAssay for substrate data deposition.
Assay protocol: 2 uL of reagents (buffer in column 4 as negative control and 90 nM rTrxR1 in columns 1-3 and 5-48) were dispensed into Greiner black solid-bottom 1,536-well assay plates, followed by 1 uL of NADPH (400 uM final concentration) to each well. The plates were centrifuged at 1000 rpm for 15 seconds and subsequently incubated for 5 min at room temperature (~22 deg C) to allow for rTrxR1 reduction. Compounds (23 nL) were then transferred via Kalypsys pin tool equipped with 1536-pin array (10 nL slotted pins, V&P Scientific, San Diego, CA). In addition, a duplicate 2-fold serial dilution of the control compounds auranofin, a known gold-based TrxR1 inhibitor, and juglone (5-hydroxy-1,4-naphthoquinone), a natural TrxR1 substrate, were pin-transferred to columns 2 and 3, respectively. After incubation for 15 min at room temperature (~22 deg C), 1 uL of selenite (400 uM final concentration) were dispensed to each well. The plate was immediately transferred to a ViewLux high-throughput CCD imager (PerkinElmer), wherein kinetic measurements of NADPH fluorescence (Ex 340 nm, Em 450 nm) were acquired (8 minute kinetic read, see Table 1). Read 1 was utilized to assess the capacity of a compound to serve as an rTrxR1 substrate, i.e. a decrease in NADPH fluorescence compared to the no-compound background is an indication of a substrate behavior for that particular compound. For inhibitory activity of a compound, delta values, computed as the difference in fluorescence intensity between the first and last reads of an 8-minute time kinetic window, were used. All reagents were diluted in an assay buffer consisting of 50 mM Tris-HCl, pH 7.5, 2 mM EDTA, and 0.01% Tween-20.
Throughout the screen, reagent bottle and all liquid lines were made light-tight to minimize reagent degradation. All screening operations were performed on a fully integrated robotic system (Kalypsys, San Diego, CA) containing one RX-130 and two RX-90 anthropomorphic robotic arms (Staubli, Duncan, SC). Library plates were screened starting from the lowest and proceeding to the highest concentration, and a 'double-pinning' step of the highest concentration was required to access higher concentrations of compounds. Vehicle-only plates, with DMSO being pin-transferred to the columns 5-48, were inserted uniformly at the beginning and the end of each library in order to monitor and record any shifts in the background, which can be affected by reagent dispensers or loss in enzyme activity over time. Screening data were corrected, normalized, and concentration-effect relationships were derived by using publicly-available curve fitting algorithms developed in-house (http://ncgc.nih.gov/pub/openhts).
Potency is the fitted concentration of half-maximal effect.

**Q.** Which Potency does the source give for `O=C(N[C@@H](Cc1ccccc1)C(=O)CCl)OCc1ccccc1` here?
**A.** Its Potency is 21.2 µM (active).

**Q.** How did the Potency turn out when `CN[C@H](CC(=O)O)C(=O)O` was run?
**A.** Its Potency is “inactive”.

**Q.** `NC1(C(=O)O)CC1` was tested. Which Potency did it give?
**A.** Its Potency is “inactive”.

**Q.** `COc1ccc(CCn2nnnc2C2(c3ccc(C)cc3)CC2)cc1` was tested. Which Potency did it give?
**A.** The Potency was “inactive”.

**Q.** With `Cn1ccnc1` as the molecule, how does the Potency read?
**A.** Its Potency is “inactive”.

**Q.** How did the Potency turn out when `O=C(O)C1=CC(=C(c2ccc(O)c(C(=O)O)c2)c2ccc(O)c(C(=O)O)c2)C=CC1=O` was run?
**A.** Its Potency is “inactive”.

**Q.** Which Potency does the source give for `CCCc1c(-c2ccc(O)cc2)nn(-c2ccc(O)cc2)c1-c1ccc(O)cc1` here?
**A.** The Potency was “inactive”.

**Q.** With `CC(N)(Cc1ccc(O)c(O)c1)C(=O)O` (stereo not given) as the molecule, how does the Potency read?
**A.** Its Potency is 2.99 µM (active).

**Q.** For `CC1C(=O)N(C)C(=O)c2nc[nH]c21` (stereo not given), which Potency is on record?
**A.** Its Potency is “inactive”.

**Q.** Which Potency does the source give for `c1ccc(C(NCCNC(c2ccccc2)c2ccccc2)c2ccccc2)cc1` here?
**A.** The Potency was “inactive”.

**Q.** With `Brc1c(Br)c(Br)c2[nH]cnc2c1Br` as the molecule, how does the Potency read?
**A.** The Potency was “inactive”.

**Q.** How did the Potency turn out when `COc1cc(CC(=O)O)ccc1O` was run?
**A.** The Potency was “inactive”.

**Q.** With `CC1CCN(CC[C@H]2CCCN2S(=O)(=O)c2cccc(O)c2)CC1` as the molecule, how does the Potency read?
**A.** Its Potency is “inactive”.

**Q.** How did the Potency turn out when `COc1cc(CNC(=O)CCCCCCC(C)C)ccc1O` was run?
**A.** Its Potency is “inactive”.

**Q.** `COc1ccc(CCN(C)CCc2ccc(OC)c(OC)c2)cc1OC` was tested. Which Potency did it give?
**A.** Its Potency is “inactive”.

**Q.** Which Potency does the source give for `C=C1C(=O)O[C@@H]2[C@H]3O[C@]3(C)CCC=C(C)CC[C@@H]12` here?
**A.** Its Potency is 16.8 µM (active).

**Q.** `NC(N)=NC(N)=Nc1cccc(Cl)c1` was tested. Which Potency did it give?
**A.** Its Potency is “inactive”.

**Q.** `CC[N+](CC)(CC)CC(=O)Nc1c(C)cccc1C` was tested. Which Potency did it give?
**A.** Its Potency is “inactive”.

**Q.** With `C#CCn1c(=O)c2c(ncn2C)n(C)c1=O` as the molecule, how does the Potency read?
**A.** Its Potency is “inactive”.

**Q.** How did the Potency turn out when `CCc1ccc2c(-c3cccc(Cl)c3)nc(=O)n(CC)c2n1` was run?
**A.** Its Potency is “inactive”.

**Q.** For `CC(=O)N[C@@H](Cc1c[nH]c2ccccc12)C(=O)OCc1cc(C(F)(F)F)cc(C(F)(F)F)c1`, which Potency is on record?
**A.** Its Potency is “inactive”.

**Q.** For `COc1ccccc1N1CCN(CCCNc2c(C)c(=O)n(C)c(=O)n2C)CC1`, which Potency is on record?
**A.** Its Potency is “inactive”.

**Q.** Which Potency does the source give for `C[N+](C)(C)CC=O` here?
**A.** The Potency was “inactive”.

**Q.** For `CN1CC(O)C(O)C(O)C1CO` (stereo not given), which Potency is on record?
**A.** Its Potency is “inactive”.

**Q.** For `CN1CCC2(CCN3CCc4c(oc5ccccc45)C3C2)N(C)C1=O` (stereo not given), which Potency is on record?
**A.** Its Potency is “inactive”.

**Q.** For `CCCC(=O)NCCc1c2n(c3ccc(OC)cc13)CCCc1ccccc1-2`, which Potency is on record?
**A.** Its Potency is “inactive”.

**Q.** With `Cc1ccccc1/C=C/C1=NCCN1` as the molecule, how does the Potency read?
**A.** Its Potency is “inactive”.

**Q.** With `NC(=O)CC[C@H](N)C(=O)O` as the molecule, how does the Potency read?
**A.** Its Potency is “inactive”.

**Q.** Which Potency does the source give for `CN(C)CCCc1cc(C(=O)Nc2ccc(-c3ccncc3)cc2)ccc1O` here?
**A.** The Potency was “inactive”.

**Q.** `COc1ccc2c(c1)CCC1C2CC[C@@]2(C)C1CC[C@@H]2NCCCCCCN1C(=O)C=CC1=O` (stereo not given in full) was tested. Which Potency did it give?
**A.** The Potency was “inactive”.

**Q.** Which Potency does the source give for `CNc1cc(NS(=O)(=O)c2ccc(N)cc2)nc(NC)n1` here?
**A.** Its Potency is “inactive”.

**Q.** `Cn1cc(C(F)(F)F)nc1-c1ccc(OCC(O)CNCCOc2ccc(O)c(C(N)=O)c2)cc1` (stereo not given) was tested. Which Potency did it give?
**A.** The Potency was “inactive”.

**Q.** Which Potency does the source give for `O=C(O)C1=CCNCC1` here?
**A.** The Potency was “inactive”.

**Q.** For `COC(=O)[C@H](NC(=O)c1cc(-c2ccccc2)nc2ccccc12)c1ccccc1`, which Potency is on record?
**A.** Its Potency is “inactive”.

**Q.** How did the Potency turn out when `CNCCc1cnc(CCC(c2ccccc2)c2ccccc2)[nH]1` was run?
**A.** The Potency was “inactive”.

**Q.** `NC(Cc1cccc(-c2ccccc2CP(=O)(O)O)c1)C(=O)O` (stereo not given) was tested. Which Potency did it give?
**A.** Its Potency is “inactive”.

**Q.** With `O=C(O)Cc1ccc(O)c(O)c1` as the molecule, how does the Potency read?
**A.** The Potency was 7.52 µM (active).

**Q.** `CCCCCC[C@@H]([C@@H](C)O)n1cnc2c(N)ncnc21` was tested. Which Potency did it give?
**A.** Its Potency is “inactive”.

**Q.** Which Potency does the source give for `COc1ccccc1N1CCN(CCCCN2C(=O)c3ccccc3C2=O)CC1` here?
**A.** Its Potency is “inactive”.

**Q.** `NC/C=C\C(=O)O` was tested. Which Potency did it give?
**A.** Its Potency is “inactive”.
